# Source: ChEMBL document CHEMBL3988442, “University of Dundee, Small-Polar-MMV Screening Library” (2021)
# For some assays here: Results with a measured potency or affinity are listed apart.
# How the values were obtained:
# Set-up in all cases: scale not given: direction of the effect not stated beside the values
# [1] = target: Protein translocase subunit SecA (Escherichia coli (strain K12)) (UniProt P10408); assay: Assay to Identify E. coli SecA ATPase Inhibitors; format: functional; settings: 30 µM
# Chain of Protein translocase subunit SecA (Escherichia coli (strain K12)) (P10408 whole entry): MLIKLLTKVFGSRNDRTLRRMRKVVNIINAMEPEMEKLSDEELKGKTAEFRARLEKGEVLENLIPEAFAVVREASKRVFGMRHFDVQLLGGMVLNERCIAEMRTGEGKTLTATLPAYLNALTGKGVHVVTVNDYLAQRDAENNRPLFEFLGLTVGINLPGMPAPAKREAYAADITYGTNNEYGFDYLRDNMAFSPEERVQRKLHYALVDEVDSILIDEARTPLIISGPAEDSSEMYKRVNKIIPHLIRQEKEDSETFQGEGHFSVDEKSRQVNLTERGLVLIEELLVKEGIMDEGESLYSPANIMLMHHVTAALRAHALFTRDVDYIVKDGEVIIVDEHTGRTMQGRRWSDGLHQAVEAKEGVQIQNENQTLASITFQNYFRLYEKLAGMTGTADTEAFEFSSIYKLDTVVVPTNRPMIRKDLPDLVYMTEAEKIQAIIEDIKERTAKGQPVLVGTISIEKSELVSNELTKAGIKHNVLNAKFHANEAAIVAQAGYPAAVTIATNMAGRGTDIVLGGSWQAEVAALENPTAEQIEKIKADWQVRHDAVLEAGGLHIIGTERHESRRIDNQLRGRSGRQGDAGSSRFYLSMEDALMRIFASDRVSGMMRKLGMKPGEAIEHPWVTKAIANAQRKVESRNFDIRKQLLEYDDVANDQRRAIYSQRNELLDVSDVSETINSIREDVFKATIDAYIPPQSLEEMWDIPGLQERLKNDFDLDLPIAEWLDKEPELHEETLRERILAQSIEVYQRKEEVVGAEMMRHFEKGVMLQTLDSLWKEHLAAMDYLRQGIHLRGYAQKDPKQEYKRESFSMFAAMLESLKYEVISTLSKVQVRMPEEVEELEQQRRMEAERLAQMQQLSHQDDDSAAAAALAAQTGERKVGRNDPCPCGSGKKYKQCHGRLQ
# [2] = target: T1, Ubiquitin-activating enzyme e1, putative (Leishmania donovani (strain BPK282A1)) (UniProt E9BSI1); assay: Leishmania donovani Ubiquitin Activating Enzyme (LdE1); format: functional; settings: 30 µM
# T1 sequence (whole entry): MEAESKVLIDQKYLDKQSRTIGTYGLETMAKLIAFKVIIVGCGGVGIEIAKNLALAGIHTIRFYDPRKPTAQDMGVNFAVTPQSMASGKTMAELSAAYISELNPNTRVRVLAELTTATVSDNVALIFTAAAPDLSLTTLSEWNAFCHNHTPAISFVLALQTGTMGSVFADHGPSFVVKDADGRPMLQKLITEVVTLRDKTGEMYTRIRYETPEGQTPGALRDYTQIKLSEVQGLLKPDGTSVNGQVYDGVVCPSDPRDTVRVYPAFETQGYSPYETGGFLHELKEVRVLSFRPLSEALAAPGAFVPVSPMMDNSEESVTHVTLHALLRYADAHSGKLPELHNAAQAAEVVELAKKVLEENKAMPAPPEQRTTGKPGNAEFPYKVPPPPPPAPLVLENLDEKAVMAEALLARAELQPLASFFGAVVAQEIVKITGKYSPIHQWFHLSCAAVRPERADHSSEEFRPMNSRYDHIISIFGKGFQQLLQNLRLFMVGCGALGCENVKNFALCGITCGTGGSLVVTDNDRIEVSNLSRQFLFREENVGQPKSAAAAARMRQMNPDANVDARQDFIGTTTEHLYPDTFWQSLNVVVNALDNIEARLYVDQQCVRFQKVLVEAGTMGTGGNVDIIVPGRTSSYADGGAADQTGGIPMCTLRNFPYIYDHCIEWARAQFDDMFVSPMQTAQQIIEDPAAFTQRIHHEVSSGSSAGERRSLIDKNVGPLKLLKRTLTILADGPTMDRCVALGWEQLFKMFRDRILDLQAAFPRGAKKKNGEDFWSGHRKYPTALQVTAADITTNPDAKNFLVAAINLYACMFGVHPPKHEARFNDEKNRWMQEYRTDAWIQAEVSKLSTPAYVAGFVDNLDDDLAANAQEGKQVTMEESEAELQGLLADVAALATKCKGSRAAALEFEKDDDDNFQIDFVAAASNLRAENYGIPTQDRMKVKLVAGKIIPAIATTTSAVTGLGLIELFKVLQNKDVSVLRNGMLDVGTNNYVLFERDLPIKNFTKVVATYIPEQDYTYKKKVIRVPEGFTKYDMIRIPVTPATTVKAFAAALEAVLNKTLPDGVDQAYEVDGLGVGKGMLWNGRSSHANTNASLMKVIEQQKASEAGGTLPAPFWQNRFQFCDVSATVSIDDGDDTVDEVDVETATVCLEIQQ
# [3] = target: AMP-activated protein kinase, AMPK (Homo sapiens) (UniProt P54646+O43741+P54619+Q9UGJ0+Q9Y478+Q13131+Q9UGI9); assay: AMP-dependent Kinase enzyme assay. An in vitro enzyme assay that detects ADP turnover that is directly proportional to AMPK activity. This uses naive AMPK that is activated during the assay with MK-8722; format: functional; settings: 30 µM
# [4] = target: Sialic acid-binding Ig-like lectin 9 (Homo sapiens) (UniProt Q9Y336); assay: Hs-Siglec9 ALPHAscreen SOP 20170721; settings: 10 µM
# Chain of Sialic acid-binding Ig-like lectin 9 (Homo sapiens) (Q9Y336 whole entry): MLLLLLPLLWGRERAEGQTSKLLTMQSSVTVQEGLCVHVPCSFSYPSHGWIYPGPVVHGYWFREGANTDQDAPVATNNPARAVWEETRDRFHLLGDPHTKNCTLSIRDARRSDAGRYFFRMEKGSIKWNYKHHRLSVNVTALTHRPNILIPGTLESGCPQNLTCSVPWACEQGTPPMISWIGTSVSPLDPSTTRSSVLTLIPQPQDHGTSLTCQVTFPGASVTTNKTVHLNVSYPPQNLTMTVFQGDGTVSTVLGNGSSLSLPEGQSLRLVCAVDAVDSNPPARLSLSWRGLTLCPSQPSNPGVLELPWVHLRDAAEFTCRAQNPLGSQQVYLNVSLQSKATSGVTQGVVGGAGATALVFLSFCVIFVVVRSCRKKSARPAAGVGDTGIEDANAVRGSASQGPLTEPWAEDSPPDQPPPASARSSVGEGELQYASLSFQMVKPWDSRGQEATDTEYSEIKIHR
# Trypanosoma cruzi = assay: Trypanosoma cruzi phosphomannomutase and mannose-1-phosphate guanylyltransferase assay; format: functional; settings: 10 µM
# [5] = target: T2, Arginase-2, mitochondrial (Homo sapiens) (UniProt P78540); assay: in vitro enzyme assay to detect the production of urea directly proportional to the activity of Arginase II; format: functional; settings: 33.3 µM; note: in the data most compounds retested in dose-response had high values
# T2 sequence (whole entry): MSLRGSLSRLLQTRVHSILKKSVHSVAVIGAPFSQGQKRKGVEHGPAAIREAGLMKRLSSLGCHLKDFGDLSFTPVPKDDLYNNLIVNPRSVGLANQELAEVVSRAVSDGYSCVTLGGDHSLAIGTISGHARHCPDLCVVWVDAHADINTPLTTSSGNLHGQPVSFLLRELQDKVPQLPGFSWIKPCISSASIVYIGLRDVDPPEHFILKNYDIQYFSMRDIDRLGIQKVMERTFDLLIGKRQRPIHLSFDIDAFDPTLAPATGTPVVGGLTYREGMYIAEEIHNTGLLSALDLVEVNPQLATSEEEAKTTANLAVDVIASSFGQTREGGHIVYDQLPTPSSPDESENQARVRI
# [6] = target: T3, Proteasome subunit beta (Trypanosoma cruzi) (UniProt O96673); assay: Trypanosoma cruzi proteasome chymotrypsin-like activity (TcProtChymo) assay.; note: in the data most compounds retested in dose-response had high values; format: functional; settings: 9.37 µM
# T3 sequence (whole entry): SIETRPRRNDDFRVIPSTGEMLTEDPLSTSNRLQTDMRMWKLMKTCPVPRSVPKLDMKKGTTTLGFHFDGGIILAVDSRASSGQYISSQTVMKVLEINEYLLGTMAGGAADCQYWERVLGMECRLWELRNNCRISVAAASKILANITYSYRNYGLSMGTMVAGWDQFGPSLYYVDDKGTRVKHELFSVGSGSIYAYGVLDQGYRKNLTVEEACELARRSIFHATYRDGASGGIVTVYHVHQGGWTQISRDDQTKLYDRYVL
# Homo sapiens = species on record: Homo sapiens; assay: To identify inhibition of the IFN signalling (Jak-Stat) pathway via expression of an eGFP reporter gene under the control of an IFN-stimulated response element (ISRE) containing MxA promoter.; format: functional; settings: 30 µM
# [7] = target: T4, Tyrosyl-tRNA synthetase, putative (Trypanosoma cruzi (strain CL Brener)) (UniProt Q4DSP6); assay: Trypanosoma cruzi tyrosyl tRNA synthetase (TcYRS) _High Tyrosine SOP; format: functional; settings: 30 µM; note: in the data most compounds retested in dose-response had high values
# T4 sequence (whole entry): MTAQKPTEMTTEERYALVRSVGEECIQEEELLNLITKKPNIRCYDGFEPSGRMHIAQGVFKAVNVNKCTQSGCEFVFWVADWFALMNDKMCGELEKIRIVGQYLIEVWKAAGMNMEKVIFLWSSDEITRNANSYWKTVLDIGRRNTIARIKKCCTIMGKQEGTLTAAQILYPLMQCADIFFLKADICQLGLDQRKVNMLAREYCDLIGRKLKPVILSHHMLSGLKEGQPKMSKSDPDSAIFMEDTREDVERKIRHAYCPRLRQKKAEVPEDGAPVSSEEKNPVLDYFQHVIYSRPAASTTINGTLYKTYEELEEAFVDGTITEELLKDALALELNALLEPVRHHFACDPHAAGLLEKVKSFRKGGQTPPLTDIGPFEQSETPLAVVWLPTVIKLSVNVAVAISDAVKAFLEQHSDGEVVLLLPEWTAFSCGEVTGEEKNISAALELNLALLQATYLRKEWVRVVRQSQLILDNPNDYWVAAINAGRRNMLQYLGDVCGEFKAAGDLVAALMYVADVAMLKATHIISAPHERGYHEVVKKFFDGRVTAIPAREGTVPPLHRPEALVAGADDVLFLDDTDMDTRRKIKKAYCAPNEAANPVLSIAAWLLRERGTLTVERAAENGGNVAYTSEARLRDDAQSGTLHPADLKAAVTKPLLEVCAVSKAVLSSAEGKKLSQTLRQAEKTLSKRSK
# [8] = target: T4, Tyrosyl-tRNA synthetase, putative (Trypanosoma cruzi (strain CL Brener)); assay: Trypanosoma cruzi tyrosyl tRNA synthetase (TcYRS) SOP; format: functional; settings: 30 µM
# [9] = target: Chromo domain-containing protein 1 (Saccharomyces cerevisiae (strain ATCC 204508 / S288c) (Baker's yeast)) (UniProt P32657); assay: ScCHD-1 Enzyme Inhibition Assay; format: functional; settings: 30 µM; note: in the data most compounds retested in dose-response had high values
# Chain of Chromo domain-containing protein 1 (Saccharomyces cerevisiae (strain ATCC 204508 / S288c) (Baker's yeast)) (P32657 whole entry, the tested form may be a part): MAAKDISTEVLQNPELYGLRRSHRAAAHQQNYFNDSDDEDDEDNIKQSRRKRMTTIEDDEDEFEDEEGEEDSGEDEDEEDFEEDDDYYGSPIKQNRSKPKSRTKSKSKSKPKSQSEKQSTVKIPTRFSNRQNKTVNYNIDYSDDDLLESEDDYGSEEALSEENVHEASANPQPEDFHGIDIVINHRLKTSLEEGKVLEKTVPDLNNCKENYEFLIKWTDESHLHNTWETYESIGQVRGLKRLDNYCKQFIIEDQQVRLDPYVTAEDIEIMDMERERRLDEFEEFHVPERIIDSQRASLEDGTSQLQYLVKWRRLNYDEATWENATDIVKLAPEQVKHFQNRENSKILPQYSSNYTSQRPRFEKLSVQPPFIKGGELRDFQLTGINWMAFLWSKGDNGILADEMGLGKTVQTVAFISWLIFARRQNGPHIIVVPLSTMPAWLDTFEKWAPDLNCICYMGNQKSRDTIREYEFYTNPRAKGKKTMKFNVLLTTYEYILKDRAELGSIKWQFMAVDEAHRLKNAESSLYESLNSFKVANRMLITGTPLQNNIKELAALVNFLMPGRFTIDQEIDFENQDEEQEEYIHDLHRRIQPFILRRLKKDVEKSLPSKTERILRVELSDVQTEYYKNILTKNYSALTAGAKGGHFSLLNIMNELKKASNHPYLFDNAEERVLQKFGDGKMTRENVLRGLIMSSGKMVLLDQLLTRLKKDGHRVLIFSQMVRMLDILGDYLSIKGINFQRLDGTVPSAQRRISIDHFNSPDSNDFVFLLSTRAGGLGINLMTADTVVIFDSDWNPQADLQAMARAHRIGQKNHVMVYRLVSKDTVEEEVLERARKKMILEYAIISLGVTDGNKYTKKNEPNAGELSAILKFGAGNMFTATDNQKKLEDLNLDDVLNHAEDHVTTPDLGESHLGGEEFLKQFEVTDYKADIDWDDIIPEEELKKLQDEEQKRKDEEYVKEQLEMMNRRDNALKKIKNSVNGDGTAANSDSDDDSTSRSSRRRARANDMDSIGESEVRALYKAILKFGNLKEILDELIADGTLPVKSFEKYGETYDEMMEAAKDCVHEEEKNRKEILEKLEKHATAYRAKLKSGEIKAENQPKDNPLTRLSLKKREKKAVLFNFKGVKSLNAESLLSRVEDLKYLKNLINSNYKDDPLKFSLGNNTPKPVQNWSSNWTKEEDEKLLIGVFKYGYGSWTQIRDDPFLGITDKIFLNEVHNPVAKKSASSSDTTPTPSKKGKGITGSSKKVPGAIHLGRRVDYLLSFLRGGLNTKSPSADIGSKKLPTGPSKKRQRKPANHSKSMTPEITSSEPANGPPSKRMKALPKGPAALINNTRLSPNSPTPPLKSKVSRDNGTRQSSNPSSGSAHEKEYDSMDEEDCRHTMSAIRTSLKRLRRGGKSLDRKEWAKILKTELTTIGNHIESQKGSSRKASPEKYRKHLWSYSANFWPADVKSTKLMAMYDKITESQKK
SMILES,Percent Effect [1] [%],Percent Effect [2] [%],Percent Effect [3] [%],Percent Effect [4] [%],Percent Effect (Trypanosoma cruzi) [%],Percent Effect [5] [%],Percent Effect [6] [%],Percent Effect (Homo sapiens) [%],Percent Effect [7] [%],Percent Effect [8] [%],Percent Effect [9] [%]
COc1ncccc1NC(=O)C1CCS(=O)(=O)C1 (configuration not stated),-5.85,20.8,-1.47,-3.58,-5.99,-1.07,3.21,19.2,3.88,12.2,-9.93
COC1CCN(C(=O)c2c(Cl)c3ccccc3n2C)CC1,-5.47,5.33,0.805,8.11,3.41,5.21,16.2,-7.49,3.83,11.1,-5
CC(C)c1nc(C2CCCN2CCc2ccncc2)no1 (configuration not stated),-3.81,0,6.93,-0.839,-2.25,-0.356,13,27,2.91,-4.88,-0.507
O=C(Cc1cccs1)NC1CCN(c2cccc(F)c2)CC1,-3.15,16.4,6.31,18.6,2.74,7.27,9.05,-1.55,5.38,15,1.6
O=C1CCC2(CCN(c3ncc(F)cn3)CC2)N1CCN1CCCC1,-2.97,7.79,-0.558,-6.43,-2.07,1.94,21.4,12.5,1.06,3.85,-7.84
O=C(C1CCC1)N1CCN(Cc2ccsc2)[C@H]2CS(=O)(=O)C[C@H]21,-4.53,2.6,1.04,4.76,-5.41,1.38,15.8,2.92,2.15,3.7,-0.294
Cc1oncc1C(=O)N1CCC2(CCN(Cc3ccccn3)C2=O)C1 (configuration not stated),-5.3,-2.74,-0.544,4.81,-2.78,-3.19,8.82,15.6,2.08,1.24,-0.071
COc1cccc(N2CCN(CCC(=O)NC3CCCC3)CC2)c1,-4.61,7.89,6.03,5.22,-0.292,-22.5,16.6,4.41,9.57,13,-4.62
CC(NC(=O)NCCCn1cccn1)c1ccc2c(c1)NC(=O)CO2 (configuration not stated),-6.96,25.3,-6.75,-5.5,10.1,-3.42,10.2,15.4,8.37,29.1,-10.1
CCN(CC)Cc1cn2c(n1)CN(C(=O)c1cnccn1)CC2,-2.54,10.8,3.85,-1.54,-3.62,6.69,19.9,-5.71,3.24,7.69,0.514
COCCN(Cc1nc2c(cnn2C)c(=O)[nH]1)Cc1ccco1,-2.48,16.2,-7.78,-3.6,-4.43,5.61,12.6,4.47,9.36,18.5,-4.09
c1cncc(COCC2CN(Cc3ccco3)Cc3ccnn3C2)c1 (configuration not stated),-3,13.5,-6.55,4.29,-0.0978,6.2,5.06,9.51,7.53,13.6,-2.33
COCCC(=O)N1CCN(C)c2ncccc2C1,-4.6,2.6,1,7.83,-2.06,-1.38,3.83,2.13,5.38,6.17,2.1
O=C(NC1(c2cccc(F)c2)CCOCC1)c1ccccn1,-5.05,2.6,-0.416,0.357,-4.03,2.76,0.499,14.4,-6.45,-6.17,2.74
Clc1ccc2cccnc2c1CN1CCCC(Cn2cncn2)C1 (configuration not stated),-4.92,0,-3.69,7.75,0.279,1.66,12,18.1,7.92,13.4,3.69
CN1CC2(COCCN(C(=O)c3ccco3)C2)OCC1=O (configuration not stated),-5.81,2.67,-0.919,-3.45,-5.99,-55.4,0.513,-7.28,-3.12,-2.5,-2.77
COc1ccc(C2(CNC(C)c3nnc(C)o3)CCCCC2)cc1 (configuration not stated),-1.33,-8.11,-8.86,6.11,8.69,-4.76,6.03,5.78,0.529,0,0.233
CS(=O)(=O)CCC(=O)NC1(c2cccc(Br)c2)CC1,-2.11,13.5,-4.94,18.2,6.37,1.43,15,-3.85,3.7,12.2,-3.61
Cc1ccc(C(CNCC2CC2)N2CCOCC2)s1 (configuration not stated),4.94,8.11,-0.221,3.49,-6.05,1.67,11.9,26.7,9.9,8.54,-6.06
Cc1nnc(CN2CCN(CC(O)c3cccc(F)c3)CC2)n1C (configuration not stated),-3.94,15.6,-3.28,3.58,2.64,0.632,8.33,14,3.81,11.8,-20.7
CSCC[C@H](N)C(=O)NCc1cc2n(n1)CCCN(C(=O)C1CCC1)C2,-0.458,6.94,-3.76,1.43,8.26,-0.442,10.5,-24.3,0,12.8,-3.49
CC(=O)N1CCC(c2ccnc(Nc3cnccn3)n2)C1 (configuration not stated),-0.594,13.3,12.9,1.15,-4.72,-4.43,5.73,5.13,4.25,16.7,-5.82
